# The source made the active and inactive calls. Calls follow the shape of the dose curve; as a rule, active = well fitted curve in the direction sought with a large enough effect; inconclusive = small, poorly fitted or top-dose-only effect, or effect the other way, or another doubt; inactive = no such curve, though single readings can be large or run the other way.
# Test: qHTS of Nrf2 Activators: LOPAC Validation (AID 624149)
# Settings: Nrf2/ARE reporter cell assay; series mostly up to 46.1 µM
# Summary of the method: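 AREc32_Fluc cells, 1000/well in OPTI-MEM with 5% FBS, grown overnight, then exposed to compounds for 24 hr at 37 deg C, 5% CO2. ARE-driven firefly luciferase read by Steady-Glo luminescence after 30 min at RT.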
row,SMILES,outcome
1,OCC1O[C@H](O)C(Cl)C(O)C1O (stereo not given in full),inactive
2,C=C[C@H]1CN2CC[C@@H]1C[C@@H]2[C@@H](O)c1ccnc2ccc(OC)cc12,inactive
3,CN1CCc2cccc3c2C1Cc1ccc(O)c(O)c1-3 (stereo not given),inactive
4,CO/N=C(\C(=O)N[C@@H]1C(=O)N2C(C(=O)O)=C(COC(C)=O)CS[C@H]12)c1csc(N)n1,inactive
5,O=C(O)CNC(=O)C(CS)Cc1ccccc1 (stereo not given),inactive
6,c1ccc(-c2ccccn2)nc1,inactive
7,CC(C)NCC(O)COc1cccc2ccccc12 (stereo not given),inactive
8,O=C(CCCCCN1CCN(c2ccccc2-c2ccccc2)CC1)NC1CCCc2ccccc21 (stereo not given),inactive
9,O=c1[nH]c2cc(C(F)(F)F)ccc2n1-c1cc(C(F)(F)F)ccc1O,inactive
10,Nc1nc(Cl)nc2c1ncn2[C@@H]1O[C@H](CO)[C@@H](O)[C@H]1O,inactive
11,Nc1nc(SCc2ccc([N+](=O)[O-])cc2)c2ncn([C@@H]3O[C@H](CO)[C@@H](O)[C@H]3O)c2n1,inactive
12,Oc1cc2c(cc1O)CN(C(=S)NCCc1ccc(Cl)cc1)CCC2,inactive
13,COC(=O)c1c(C)[nH]c(C)c1C(=O)c1ccccc1Cc1ccccc1,inactive
14,N.N.N.N.N.N.N.N.N.N.N.N.N.N.O.O.[Ru+4].[Ru+5].[Ru+5],inactive
15,Ic1ccc(N2CCN(Cc3c[nH]c4ncccc34)CC2)cc1,inactive
16,Nc1nc(Nc2ccccc2)nc2c1ncn2[C@@H]1O[C@H](CO)[C@@H](O)[C@H]1O,inactive
17,Fc1cccc(/C=N/N=C/c2cccc(F)c2)c1,inactive
18,CNC(=O)[C@H]1O[C@@H](n2cnc3c(NCc4cccc(I)c4)ncnc32)[C@H](O)[C@@H]1O,inactive
19,NC[C@@H]1O[C@H](C23CC4CC(CC(C4)C2)C3)Cc2c1ccc(O)c2O,inactive
20,COc1cccc(C(=O)NCCN2CCN(c3ccc(Cl)cc3)CC2)c1,inactive
21,Nc1ncnc2c1ncn2[C@@H]1O[C@H](COP(=O)(O)OP(=O)(O)OP(=O)(O)OP(=O)(O)OC[C@@H]2O[C@H](n3cnc4c(N)ncnc43)[C@@H](O)[C@H]2O)[C@@H](O)[C@H]1O,inactive
22,Brc1c(Br)c(Br)c2n[nH]nc2c1Br,inactive
23,CNc1ncnc2c1ncn2[C@@H]1O[C@H](CO)[C@@H](O)[C@H]1O,inactive
24,NO,inactive
25,O=C(c1ccc(Cl)cc1)N1CCN(c2ccc([N+](=O)[O-])c3ncccc23)CC1,inactive
